Assay results as given in the supplement of paper PMC10849652.
Targets with a hit are over-represented here; the source holds about 7,900 in all. About 0.6% of all pairs of compound and target were hits.

What was measured:
Test in all cases: log2 fold change, soluble protein after heating vs DMSO (PISA); higher = thermal stabilisation; K562 cells, 10 uM, 30 min; active = over 0.2 and 3.5 SD of the protein, either way, in both replicates (recomputed)
[1] = compound: Cc1ccc(NC(=O)c2ccc(CN3CC[C@H](N(C)C)C3)c(C(F)(F)F)c2)cc1Nc1nccc(-c2cncnc2)n1 [bafetinib]
Method in brief: (§1)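 K562 cells at 2×10^6 cells/mL were treated with 10 μM compound for 30 min. Aliquots were heated for 3 min across 48°C-58°C, pooled, and extracted in PBS with 0.5% NP-40 at 4°C; soluble protein was the supernatant after 21,000xg for 90 min. Soluble protein was quantified by TMTpro 16plex LC-MS/MS with channel sums equalised, and reported as log2 fold change in thermal stability against DMSO controls, with values from duplicates.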

[2] = compound: Cc1cccc(CC(=O)N2CCc3c2ccc(-c2cn(C)c4ncnc(N)c24)c3F)n1
Method in brief: as §1

[3] = compound: Cc1cn(-c2cc(NC(=O)c3ccc(C)c(Nc4nccc(-c5cccnc5)n4)c3)cc(C(F)(F)F)c2)cn1 [nilotinib]
Method in brief: as §1

[4] = compound: Cc1nc(Nc2n[nH]c3c2CN(C(=O)N[C@H](CN(C)C)c2ccccc2)C3(C)C)c2sccc2n1
Method in brief: as §1

[5] = compound: Cc1nc(Nc2ncc(C(=O)Nc3c(C)cccc3Cl)s2)cc(N2CCN(CCO)CC2)n1 [dasatinib]
Method in brief: as §1

[6] = compound: Cc1ncc(-c2ccnc(Nc3ccc(S(C)(=O)=O)cc3)n2)n1C(C)C
Method in brief: as §1

[7] = compound: Cn1cc(-c2ccc3c(c2)CCN3C(=O)Cc2cccc(C(F)(F)F)c2)c2c(N)ncnc21
Method in brief: as §1

[8] = compound: Cn1cc(-c2ccc3nnc(C(F)(F)c4ccc5ncccc5c4)n3n2)cn1
Method in brief: as §1

[9] = compound: Cn1cncc1[C@@](N)(c1ccc(Cl)cc1)c1ccc2c(c1)c(-c1cccc(Cl)c1)cc(=O)n2C [tipifarnib]
Method in brief: as §1

[10] = compound: FC(F)(F)c1ccc(/C=C/c2nc(COc3ccc(CCCCn4ccnn4)cc3)co2)cc1 [mubritinib]
Method in brief: as §1

[11] = compound: NC(=O)Nc1cc(-c2cccc(F)c2)sc1C(=O)N[C@H]1CCCNC1
Method in brief: as §1

[12] = compound: NC(=O)c1cnc(N[C@@H]2CCCC[C@@H]2N)nc1Nc1cccc(-n2nccn2)c1
Method in brief: as §1

[13] = compound: NC1(c2ccc(-c3nc4ccn5c(=O)[nH]nc5c4cc3-c3ccccc3)cc2)CCC1
Method in brief: as §1

[14] = compound: NCC(=O)Nc1ccc(-n2nc(C(F)(F)F)cc2-c2ccc3c(ccc4ccccc43)c2)cc1
Method in brief: as §1

[15] = compound: Nc1ccccc1NC(=O)c1ccc(CNC(=O)OCc2cccnc2)cc1 [entinostat]
Method in brief: as §1

[16] = compound: O=C(CCCCCCC(=O)Nc1ccccc1)NO [vorinostat]
Method in brief: as §1

[17] = compound: O=C(CCCCCCNC(=O)c1cnc(N(c2ccccc2)c2ccccc2Cl)nc1)NO [citarinostat]
Method in brief: as §1

[18] = compound: O=C(O)c1ccc2c(c1)nc(Nc1cccc(Cl)c1)c1ccncc12 [silmitasertib]
Method in brief: as §1

[19] = compound: O=C1NC(=O)C(c2cnc3ccccn23)=C1c1cn2c3c(cc(F)cc13)CN(C(=O)N1CCCCC1)CC2
Method in brief: as §1

[20] = compound: c1cc(OCCN2CCCCC2)cc(-c2n[nH]c3ccc(-c4nnc[nH]4)cc23)c1
Method in brief: as §1

Measured: log2 fold change

PIKFYVE (UniProt Q9Y2I7)
Chain of UniProt Q9Y2I7 (Q9Y2I7 whole entry, looked up): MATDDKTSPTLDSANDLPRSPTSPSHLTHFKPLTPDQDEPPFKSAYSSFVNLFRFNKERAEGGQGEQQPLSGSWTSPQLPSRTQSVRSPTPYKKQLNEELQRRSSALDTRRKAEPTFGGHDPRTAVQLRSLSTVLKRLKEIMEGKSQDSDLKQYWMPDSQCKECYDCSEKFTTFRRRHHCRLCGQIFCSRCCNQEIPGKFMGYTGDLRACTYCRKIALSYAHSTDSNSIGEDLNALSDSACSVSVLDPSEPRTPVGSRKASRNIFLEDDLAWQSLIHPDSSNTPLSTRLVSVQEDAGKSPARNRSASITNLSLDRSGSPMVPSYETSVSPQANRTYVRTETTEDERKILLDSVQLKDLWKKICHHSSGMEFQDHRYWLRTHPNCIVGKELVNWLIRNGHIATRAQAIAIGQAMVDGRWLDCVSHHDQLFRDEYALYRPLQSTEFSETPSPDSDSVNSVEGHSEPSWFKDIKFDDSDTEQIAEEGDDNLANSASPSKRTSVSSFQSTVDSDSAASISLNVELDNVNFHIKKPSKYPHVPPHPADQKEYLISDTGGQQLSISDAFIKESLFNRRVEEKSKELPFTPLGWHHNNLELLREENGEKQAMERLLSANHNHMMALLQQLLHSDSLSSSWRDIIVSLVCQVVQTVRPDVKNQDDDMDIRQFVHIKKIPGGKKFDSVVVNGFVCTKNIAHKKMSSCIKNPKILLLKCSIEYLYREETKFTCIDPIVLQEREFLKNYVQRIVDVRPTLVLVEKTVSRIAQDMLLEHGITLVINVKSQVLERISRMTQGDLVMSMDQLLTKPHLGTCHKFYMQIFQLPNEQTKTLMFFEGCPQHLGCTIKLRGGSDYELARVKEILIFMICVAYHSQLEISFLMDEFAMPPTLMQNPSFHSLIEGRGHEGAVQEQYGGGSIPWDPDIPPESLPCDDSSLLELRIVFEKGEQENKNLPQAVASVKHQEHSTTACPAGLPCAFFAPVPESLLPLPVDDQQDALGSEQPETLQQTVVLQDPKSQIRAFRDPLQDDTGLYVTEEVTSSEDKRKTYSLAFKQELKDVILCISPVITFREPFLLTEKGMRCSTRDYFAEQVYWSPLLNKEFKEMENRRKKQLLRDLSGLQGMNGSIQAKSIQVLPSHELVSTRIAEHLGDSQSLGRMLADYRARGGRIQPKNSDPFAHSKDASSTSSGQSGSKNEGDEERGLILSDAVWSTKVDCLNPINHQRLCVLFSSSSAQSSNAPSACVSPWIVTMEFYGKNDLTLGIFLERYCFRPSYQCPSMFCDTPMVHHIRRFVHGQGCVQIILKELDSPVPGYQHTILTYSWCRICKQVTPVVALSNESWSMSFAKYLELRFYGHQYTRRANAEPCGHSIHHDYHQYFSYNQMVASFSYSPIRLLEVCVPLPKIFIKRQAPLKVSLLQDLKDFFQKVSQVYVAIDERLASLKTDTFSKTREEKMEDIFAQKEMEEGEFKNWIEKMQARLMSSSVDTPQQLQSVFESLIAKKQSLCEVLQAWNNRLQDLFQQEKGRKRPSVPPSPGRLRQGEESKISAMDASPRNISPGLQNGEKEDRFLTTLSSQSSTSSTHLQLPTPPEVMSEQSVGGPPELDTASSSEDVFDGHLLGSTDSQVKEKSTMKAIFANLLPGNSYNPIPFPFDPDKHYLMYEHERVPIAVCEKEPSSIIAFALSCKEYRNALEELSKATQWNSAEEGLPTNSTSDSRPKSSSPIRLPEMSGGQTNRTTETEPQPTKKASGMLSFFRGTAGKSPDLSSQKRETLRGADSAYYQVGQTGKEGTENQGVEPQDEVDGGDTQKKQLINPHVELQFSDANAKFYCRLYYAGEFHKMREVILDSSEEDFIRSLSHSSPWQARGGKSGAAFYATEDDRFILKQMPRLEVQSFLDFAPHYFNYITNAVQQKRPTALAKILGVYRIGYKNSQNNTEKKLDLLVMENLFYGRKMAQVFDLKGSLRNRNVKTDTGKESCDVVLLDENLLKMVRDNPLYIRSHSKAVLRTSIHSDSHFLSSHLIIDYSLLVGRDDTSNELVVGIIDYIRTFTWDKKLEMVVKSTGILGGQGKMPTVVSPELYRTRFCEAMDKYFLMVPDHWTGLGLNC
inactive: [1] -0.031 | [2] 0.153 | [3] -0.015 | [4] 0.045 | [5] -0.061 | [6] -0.092 | [7] 0.005 | [8] 0.031 | [9] 0.108 | [10] 0.017 | [11] 0.029 | [12] -0.055 | [13] -0.256 | [14] -0.072 | [15] 0.09 | [16] 0.021 | [17] -0.047 | [18] 0.006 | [19] -0.069 | [20] -0.08

PLCB3 (UniProt Q01970)
Chain of UniProt Q01970 (Q01970 whole entry, looked up): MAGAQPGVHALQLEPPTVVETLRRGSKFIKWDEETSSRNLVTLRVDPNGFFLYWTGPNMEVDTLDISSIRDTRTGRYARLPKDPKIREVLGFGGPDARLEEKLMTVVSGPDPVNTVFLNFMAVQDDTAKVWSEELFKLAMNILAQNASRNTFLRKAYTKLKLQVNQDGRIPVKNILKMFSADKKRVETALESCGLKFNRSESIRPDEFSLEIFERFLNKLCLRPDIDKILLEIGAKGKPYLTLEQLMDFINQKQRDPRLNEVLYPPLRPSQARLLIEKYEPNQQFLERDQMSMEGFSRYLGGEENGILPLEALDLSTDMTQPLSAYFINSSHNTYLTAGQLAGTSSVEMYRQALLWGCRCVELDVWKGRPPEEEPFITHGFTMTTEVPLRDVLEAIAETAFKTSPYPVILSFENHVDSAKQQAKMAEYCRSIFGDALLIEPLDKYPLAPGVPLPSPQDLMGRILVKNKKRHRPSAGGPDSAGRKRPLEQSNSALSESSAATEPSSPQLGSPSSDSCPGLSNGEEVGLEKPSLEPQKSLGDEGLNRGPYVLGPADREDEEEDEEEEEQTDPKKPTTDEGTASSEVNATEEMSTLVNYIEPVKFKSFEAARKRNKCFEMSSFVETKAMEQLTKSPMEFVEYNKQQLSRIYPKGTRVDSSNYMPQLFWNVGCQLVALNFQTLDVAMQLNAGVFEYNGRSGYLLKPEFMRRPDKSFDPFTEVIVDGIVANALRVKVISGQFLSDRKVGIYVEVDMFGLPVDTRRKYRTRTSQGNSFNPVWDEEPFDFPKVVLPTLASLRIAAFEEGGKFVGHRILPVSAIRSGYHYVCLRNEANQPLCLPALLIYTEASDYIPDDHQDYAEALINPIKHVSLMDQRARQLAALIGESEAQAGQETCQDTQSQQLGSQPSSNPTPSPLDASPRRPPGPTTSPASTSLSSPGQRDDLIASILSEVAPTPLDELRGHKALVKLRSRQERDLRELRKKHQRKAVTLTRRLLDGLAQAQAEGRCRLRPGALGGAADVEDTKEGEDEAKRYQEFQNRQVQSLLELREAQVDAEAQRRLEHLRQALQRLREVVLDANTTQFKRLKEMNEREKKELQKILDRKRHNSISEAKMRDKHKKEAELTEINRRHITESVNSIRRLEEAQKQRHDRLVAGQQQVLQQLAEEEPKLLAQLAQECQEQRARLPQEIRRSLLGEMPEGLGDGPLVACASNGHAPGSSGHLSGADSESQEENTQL
inactive: [1] -0.059 | [2] -0.084 | [3] -0.104 | [4] 0.033 | [5] -0.092 | [6] -0.006 | [7] -0.006 | [8] 0.061 | [9] -0.039 | [10] 0.003 | [11] -0.005 | [12] -0.086 | [13] -0.141 | [14] -0.023 | [15] 0.037 | [16] -0.008 | [17] -0.007 | [18] 0.008 | [19] 0.005 | [20] 0.064

PC (UniProt P11498)
Chain of UniProt P11498 (P11498 whole entry, looked up): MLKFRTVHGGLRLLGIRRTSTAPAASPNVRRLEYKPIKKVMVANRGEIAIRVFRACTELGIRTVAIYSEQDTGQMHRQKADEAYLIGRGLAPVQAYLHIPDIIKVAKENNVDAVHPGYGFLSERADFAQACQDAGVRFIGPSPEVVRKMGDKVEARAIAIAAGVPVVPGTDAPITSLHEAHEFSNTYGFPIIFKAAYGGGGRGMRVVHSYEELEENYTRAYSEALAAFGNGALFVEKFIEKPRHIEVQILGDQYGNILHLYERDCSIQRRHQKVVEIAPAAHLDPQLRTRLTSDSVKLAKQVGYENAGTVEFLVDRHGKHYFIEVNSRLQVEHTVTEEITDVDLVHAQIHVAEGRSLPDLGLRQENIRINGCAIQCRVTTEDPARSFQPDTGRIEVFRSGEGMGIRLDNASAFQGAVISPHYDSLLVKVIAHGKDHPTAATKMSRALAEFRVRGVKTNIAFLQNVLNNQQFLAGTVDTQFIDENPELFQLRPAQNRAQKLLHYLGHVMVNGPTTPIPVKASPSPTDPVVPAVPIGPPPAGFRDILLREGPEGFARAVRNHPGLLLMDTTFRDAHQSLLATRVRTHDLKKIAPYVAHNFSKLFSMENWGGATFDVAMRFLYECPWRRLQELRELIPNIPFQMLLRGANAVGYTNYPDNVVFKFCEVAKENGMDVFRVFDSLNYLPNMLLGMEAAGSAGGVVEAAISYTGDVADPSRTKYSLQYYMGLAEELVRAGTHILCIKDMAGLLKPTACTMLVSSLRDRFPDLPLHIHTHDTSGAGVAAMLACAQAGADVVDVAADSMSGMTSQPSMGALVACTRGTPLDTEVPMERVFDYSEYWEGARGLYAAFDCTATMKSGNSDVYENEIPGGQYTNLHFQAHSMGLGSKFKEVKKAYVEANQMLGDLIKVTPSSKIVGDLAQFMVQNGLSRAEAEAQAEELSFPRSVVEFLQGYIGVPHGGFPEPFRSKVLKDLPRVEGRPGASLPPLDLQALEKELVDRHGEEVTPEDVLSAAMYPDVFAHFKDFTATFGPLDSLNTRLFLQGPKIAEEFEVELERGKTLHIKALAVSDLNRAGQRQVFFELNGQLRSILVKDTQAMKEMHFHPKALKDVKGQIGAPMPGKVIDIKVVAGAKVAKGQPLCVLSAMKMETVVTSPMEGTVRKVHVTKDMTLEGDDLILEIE
inactive: [1] 0.096 | [2] 0.102 | [3] -0.014 | [4] 0.121 | [5] 0.005 | [6] -0.007 | [7] 0.047 | [8] 0.074 | [9] -0.097 | [10] 0.024 | [11] -0.025 | [12] 0.027 | [13] -0.084 | [14] 0.004 | [15] -0.003 | [16] -0.044 | [17] 0.053 | [18] -0.122 | [19] -0.099 | [20] 0.112

POMP (UniProt Q9Y244)
Chain of UniProt Q9Y244 (Q9Y244 whole entry, looked up): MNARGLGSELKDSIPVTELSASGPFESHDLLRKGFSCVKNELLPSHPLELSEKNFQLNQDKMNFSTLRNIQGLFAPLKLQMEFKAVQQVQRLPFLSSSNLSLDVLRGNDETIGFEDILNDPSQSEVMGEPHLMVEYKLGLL
inactive: [1] -0.097 | [2] -0.101 | [3] 0.142 | [4] -0.093 | [5] 0.006 | [6] -0.092 | [7] 0.079 | [8] 0.156 | [9] 0.116 | [10] 0.01 | [11] 0.106 | [12] 0.039 | [13] -0.029 | [14] -0.024 | [15] 0.05 | [16] -0.066 | [17] 0.026 | [18] 0.022 | [19] -0.022 | [20] -0.01

PLCG1 isoform 2 (UniProt P19174)
inactive: [1] -0.054 | [2] -0.08 | [3] -0.072 | [4] 0.079 | [5] -0.257 | [6] 0.024 | [7] 0.031 | [8] 0.005 | [9] -0.144 | [10] 0.11 | [11] 0.01 | [12] -0.193 | [13] -0.197 | [14] -0.109 | [15] 0.04 | [16] -0.003 | [17] 0.059 | [18] 0.01 | [19] 0 | [20] -0.066

POGLUT1 (UniProt Q8NBL1)
inactive: [1] 0.009 | [2] 0.122 | [3] -0.001 | [4] 0.03 | [5] 0.024 | [6] -0.049 | [7] -0.022 | [8] -0.073 | [9] 0.048 | [10] -0.046 | [11] -0.043 | [12] -0.057 | [13] -0.008 | [14] -0.102 | [15] -0.01 | [16] 0.112 | [17] -0.058 | [18] 0 | [19] 0.019 | [20] -0.05

PSMD7 (UniProt P51665)
Chain of UniProt P51665 (P51665 whole entry, looked up): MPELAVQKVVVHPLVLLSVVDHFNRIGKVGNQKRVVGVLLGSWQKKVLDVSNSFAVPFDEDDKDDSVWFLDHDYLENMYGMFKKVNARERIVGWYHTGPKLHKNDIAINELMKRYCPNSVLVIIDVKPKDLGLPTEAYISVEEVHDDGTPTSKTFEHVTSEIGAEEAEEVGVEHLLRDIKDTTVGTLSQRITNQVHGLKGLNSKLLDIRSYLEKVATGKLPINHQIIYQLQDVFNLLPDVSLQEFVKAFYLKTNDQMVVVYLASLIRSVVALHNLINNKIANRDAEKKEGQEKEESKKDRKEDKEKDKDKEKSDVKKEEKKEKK
inactive: [1] 0.075 | [2] 0.009 | [3] 0.014 | [4] 0.065 | [5] 0.054 | [6] -0.033 | [7] -0.116 | [8] -0.01 | [9] 0.079 | [10] 0.019 | [11] -0.04 | [12] 0.001 | [13] -0.035 | [14] 0.029 | [15] -0.049 | [16] -0.002 | [17] -0.048 | [18] 0.016 | [19] 0.051 | [20] -0.089

PEX11B (UniProt O96011)
inactive: [1] -0.022 | [2] 0.081 | [3] 0.04 | [4] 0.041 | [5] -0.071 | [6] -0.043 | [7] 0.049 | [8] 0.01 | [9] -0.063 | [10] 0.058 | [11] 0.095 | [12] 0.052 | [13] -0.03 | [14] 0.073 | [15] 0.047 | [16] 0.049 | [17] 0.114 | [18] -0.031 | [19] 0.035 | [20] 0.024

PEX16 isoform 2 (UniProt Q9Y5Y5)
inactive: [1] -0.202 | [2] 0.016 | [3] -0.067 | [4] 0.006 | [5] 0.004 | [6] -0.006 | [7] 0.079 | [8] 0.079 | [9] -0.067 | [10] 0.174 | [11] 0.061 | [12] -0.052 | [13] -0.171 | [14] -0.031 | [15] 0.022 | [16] 0.115 | [17] 0.081 | [18] -0.025 | [19] 0.033 | [20] -0.051
